HCV inh: qHTS Assay for Inhibitors of Hepatitis C Virus (HCV); Huh7.5.1 HCVcc-Cre infection, luciferase reporter, 44 h; Potency, µM (titrated, usually from 41.8 µM), without a hit: at the top dose activity change, negative = inhibition, most hits filed as inhibitors; actives 3.4% (n = 340,000); AID 651820, 2012
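After 44 h co-culture of compound, cells and HCVcc-Cre (~0.5 moi), substrate is added for 15 min at room temperature and luciferase measured over 15 sec. Cells were seeded at 1,000/well and pre-cultured 4 h.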
AMA1-RON2 inh: qHTS for Inhibitors of AMA1-RON; Towards Development of Antimalarial Drug Lead: Primary Screen; Plasmodium falciparum AMA1 (3D7) - RON2 peptide interaction; AlphaScreen AMA1-biotinylated RON2 peptide binding; Potency, µM (top dose mostly 58.2 µM), inactives show at the highest dose activity change, negative = inhibition, actives largely listed as inhibitors; actives 0.2% (n = 360,000);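 also: 0% = vehicle wells and -100% = peptide control; nearly all actives have a fitted effect of over 45% in size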
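AMA1 (3D7) with his tag at 25 nM final met compounds first, then biotinylated RON2 peptide at 25 nM; detection used donor plus acceptor beads, 10 µg/mL apiece, read by AlphaScreen after 30 min at room temperature.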
AmpC detergent: qHTS Inhibitors of AmpC Beta-Lactamase (assay with detergent). P00811. AmpC hydrolysis of nitrocefin, absorbance 480 nm, 0.01% Triton. Potency, µM (top dose mostly 114 µM), for inactives: at the highest dose activity change, negative = inhibition, hits mostly inhibitors. actives 0.041% (n = 370,000). AID 485294, 2010;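 also: 0% = no-compound wells and -100% = no-enzyme wells; nearly all actives have a fitted effect of over 25% in size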
Target sequence (P00811 whole entry, looked up): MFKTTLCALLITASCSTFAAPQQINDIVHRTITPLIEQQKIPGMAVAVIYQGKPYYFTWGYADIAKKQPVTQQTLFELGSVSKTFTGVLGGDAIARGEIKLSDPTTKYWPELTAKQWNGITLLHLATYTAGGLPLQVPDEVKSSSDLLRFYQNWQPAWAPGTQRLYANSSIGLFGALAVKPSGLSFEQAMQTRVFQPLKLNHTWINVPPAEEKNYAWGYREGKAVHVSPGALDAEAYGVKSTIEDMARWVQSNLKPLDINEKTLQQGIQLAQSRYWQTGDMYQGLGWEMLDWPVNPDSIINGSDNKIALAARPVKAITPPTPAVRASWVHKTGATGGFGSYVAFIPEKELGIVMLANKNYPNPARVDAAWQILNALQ
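20 mM phosphate pH 7.0 + 0.01% (detergent screen) or 0.0001% Triton X-100; 5.3 nM AmpC reagent; cpd preinc 15 min RT; nitrocefin (800 uM stock) to start; A480 q20 s × 4 min; Activity was normalised to no-enzyme and no-compound control wells.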
AmpC inh no detg: qHTS Inhibitors of AmpC Beta-Lactamase (assay without detergent) | P00811 | AmpC nitrocefin hydrolysis, absorbance 480 nm, 0.0001% Triton | Potency, µM (doses to about 57.1 µM), for inactives: at the highest dose activity change, negative = inhibition, usual class: inhibitors | actives 0.52% (n = 330,000) | AID 485341, 2010;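 also: plate controls were no compound for no effect and no enzyme for full effect; nearly all actives have a fitted effect of over 20% in size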
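AmpC (5.3 nM in the dispensed reagent) in 20 mM phosphate pH 7.0 with 0.01% (detergent screen) or 0.0001% Triton X-100 was preincubated with compounds for 15 min at room temperature. Nitrocefin was then added from an 800 uM solution, and hydrolysis was followed at 480 nm.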
Pf growth 48h: Primary qHTS for delayed death inhibitors of the malarial parasite plastid, 48 hour incubation | P. falciparum luciferase growth in erythrocytes, 48 h | Potency, µM (doses to about 28.7 µM), without a hit: at the highest dose activity change, negative = inhibition, actives largely listed as inhibitors | actives 5.9% (n = 310,000) | AID 504832, 2011
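Firefly luciferase activity from engineered P. falciparum reports growth; inhibitors lower the luminescent signal. Cultures contained 2% hematocrit erythrocytes at 0.1% final parasitemia.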
Pf growth 96h: Primary qHTS for delayed death inhibitors of the malarial parasite plastid, 96 hour incubation; AID 504834, 2011; Potency, µM (doses to about 28.7 µM), for the others: at the top dose activity change, negative = inhibition, most hits filed as inhibitors; actives 6.9% (n = 320,000); P. falciparum luciferase reporter growth, 96 h
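P. falciparum expressing integrated firefly luciferase grown in erythrocytes (2% hematocrit, 0.05% parasitemia final) with compounds for 96 hours at 37 C, 5% CO2. Growth inhibition read as loss of luminescence after adding luciferase detection reagent.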
Starred values were filed as active, the others as inactive; u = inconclusive; x = not tested or not shown; [ ] = another dose, or the depositor's remark. An excerpt weighted towards active compounds, which were near 11% of everything screened. Calls follow the shape of the dose curve; as a rule, active = well fitted curve in the direction sought with a large enough effect; inconclusive = small, poorly fitted or top-dose-only effect, or another doubt; inactive = no such curve, though single readings can be large; an effect the other way counts as inactive or inconclusive. Unless noted, % is scaled to controls: 0 for no effect and ±100 for the full control effect; potency is read from the fitted curve at half-maximal effect.

SMILES | HCV inh | AMA1-RON2 inh | AmpC detergent | AmpC inh no detg | Pf growth 48h | Pf growth 96h
CCc1ccc(/C=C/C(=O)C2C(=O)c3ccccc3C2=O)cc1 | u | 11% | 2% | -53% | 0.93µM* | 0.93µM*
CCOC(=O)C1=C(C)Nc2ccccc2N=C1NC(=O)c1ccc(Cl)c(S(=O)(=O)N2CCCC2)c1 | u | 1% | 7% | -13% | u | u
O=C(O)CCC(=O)Nc1ccccc1C(=O)NC1CCCCC1 | 14% | 12% | u | -9% | 7% | 6%
COC(=O)Cn1c(C2CC(=O)N(c3c(C)cccc3C)C2)nc2ccccc21 (stereo unspecified) | x | x | 16% | x | x | x
Cc1cc(N2CCN(c3nc4ccccc4s3)CC2)n2ncnc2n1 | 3.2µM* | -5% | 1% | 63% | u | -14%
CC1CCN(S(=O)(=O)c2ccc3nc(Nc4cccc(F)c4)ccc3c2)CC1 | x | x | 8% | x | x | x
Cn1c2ccccc2c(=O)c2c(=O)n(C3CCCCC3)c(-c3ccco3)nc21 | u | 0% | -8% | -30% | 4.7µM* | 4.1µM*
CCOc1ccc(CNC(=O)COc2cc(=O)n(C)c3ccccc23)cc1 | x | x | 1% | x | x | x
CC(=O)Nc1ccc(Nc2nnc(-c3ccc(C)c(S(=O)(=O)NCC4CCCO4)c3)c3ccccc23)cc1 (stereo unspecified) | 8% | -4% | 0% | 128% | 1µM* | 1.2µM*
CCOc1ccccc1NC(=O)Nc1nnc(N(C)Cc2ccccc2)s1 | x | x | -5% | x | x | x
CCCCOc1cccc(C(=O)Nc2sc3c(c2C(=O)OCC)CCCC3)c1 | x | x | 13% | x | x | x
Cc1c(C(=O)N2CCc3ccccc32)oc2ccccc12 | u | 17% | u | -33% | 190% | 8%
CCOC(=O)C1CCN(S(=O)(=O)c2cc(Cl)c(C)cc2OC)CC1 | 20% | 3% | -13% | 172% | 7% | 1%
CCC(Sc1nc2ncccc2o1)C(=O)Nc1ccc(OC)c(OC)c1 (stereo unspecified) | x | x | 21% | x | x | x
CC(C)c1ccc(S(=O)(=O)c2cnc(SCC(=O)Nc3cccc(C(F)(F)F)c3)nc2N)cc1 | x | x | 20% | x | x | x
NNC(=O)CN1C(c2ccc(Cl)cc2)=Nc2ccc(Br)cc2C1c1ccccc1 (stereo unspecified) | -14% | 45% | -9% | -51% | 8.3µM* | 34%
CC(=O)c1ccc(NC(=O)CN2C(=O)CCc3ccccc32)cc1 | x | x | 20% | x | x | x
CCCn1c(CN2CCN(c3ccc(OC)cc3)CC2)nc2c1c(=O)[nH]c(=O)n2C | x | x | 9% | x | x | x
CCCCC(CC)CNC(=O)CN(C)S(=O)(=O)c1ccc2c(c1)c(=O)n(C)c(=O)n2C (stereo unspecified) | x | x | 16% | x | x | x
Cc1ccc(-c2nc3ccccc3c(=O)n2CCN2CCOCC2)cc1 | 13% | 5% | 0% | 2.2µM* | u | 11%
COC1=C(OC)C(=O)C(CCCCCCCCCCO)=C(C)C1=O | x | x | 5% | 132% | u | 6µM*
CCCCCCCCCCCCCCCCOP(=O)([O-])OCC[N+](C)(C)C | x | x | x | x | u | 7.6µM*
C=CCn1c(-c2ccccc2[N+](=O)[O-])n[nH]c1=S | 4% | -15% | -1% | -28% | 23% | u
Cc1ccc(-c2cc(C(F)F)n3ncc(C(=O)N4CCCCC4c4cccnc4)c3n2)cc1 (stereo unspecified) | u | 12% | 3% | 37% | 1.7µM* | 4.1µM*
COc1cc2c(cc1OC)C(c1cccs1)N(C(=O)c1ccc(S(=O)(=O)N(C)C)cc1)CC2 (stereo unspecified) | u | -19% | -2% | 116% | 10µM* | 13µM*
SMILES | HCV inh | AMA1-RON2 inh | AmpC detergent | AmpC inh no detg | Pf growth 48h | Pf growth 96h
Cc1ccc(C2=Nc3ccccc3N(CC(=O)NCc3ccccc3Cl)C(=O)C2)cc1C | x | x | 19% | x | x | x
Cc1cccn2c(=O)c3cc(C(=O)NCC4CCCO4)c(=N)n(C4CCCCC4)c3nc12 (stereo unspecified) | u | 3% | -17% | -12% | u | 1.3µM*
COc1ccc(CCCNC(=O)C2CCC(=O)N(CCc3cccc(F)c3)C2)cc1 (stereo unspecified) | 15% | -7% | -2% | 143% | 2% | 4.1µM*
Cc1cc(OCc2cc(C(=O)NCCN3CCCCC3CO)no2)cc(C)c1Cl (stereo unspecified) | 8.9µM* | 3% | 2% | -8% | 7% | u
Nc1cc2c(cc1Cl)-c1ccc([N+](=O)[O-])cc1C2=NO | 5.6µM* | 1% | x | x | x | x
O=c1cc(-c2ccccc2)nc(SCCOc2ccccc2Cl)[nH]1 | -13% | 0% | -4% | -25% | 7% | 7.4µM*
Cc1ccc(-c2cnc(N)n2C)cc1C | u | 68% | -13% | -26% | u | 4.7µM*
COC(=O)Cn1c(=O)c2cccn2c2ccc(F)cc21 | x | x | 4% | x | x | x
CC1=CC(=NOC(=O)/C=C/c2ccccc2)C=C(C)C1=O | u | u | 2% | -1% | u | -46%
COC(=O)[C@@]12CCCN1[C@H](c1ccc(-c3ccc4c(c3)OCO4)c(OC)c1)[C@H]1C(=O)N(C)C(=O)[C@H]12 | u | -16% | 6% | 273% | u | u
CCCCCOC(=O)CSc1nc2sc3c(c2c(=O)n1-c1ccccc1)CC(C)(CC)OC3 (stereo unspecified) | x | x | 0% | x | x | x
O=C(CSc1nc2ccccc2c(=O)n1Cc1ccco1)Nc1cccc(O)c1 | u | -25% | 4% | -56% | 11% | 13µM*
O=C(Nc1cccc(S(=O)(=O)N2CCCC2)c1)c1cccc(OC(F)F)c1 | u | 21% | u | -37% | u | 9.3µM*
CC1(c2ccccn2)Nc2ccccc2-c2nc3ccccc3n21 (stereo unspecified) | 0% | 53% | -2% | -25% | 1.7µM* | 9%[5.75 µM]
Cc1ccc(S(=O)(=O)N2CCN(C(=S)NCCc3ccccc3)CC2)cc1 | -12% | 1% | -11% | -30% | u | 7.4µM*
CCN(c1cccc(C)c1)S(=O)(=O)c1nnc(NC(=O)C2CCCCC2)s1 | x | x | 7% | x | x | x
Cc1cccc(OCC(=O)NC(=S)N2CCCc3ccccc32)c1 | 5% | -29% | -2% | -12% | u | 9.3µM*

Screening data: PubChem, National Center for Advancing Translational Sciences (NCATS)
